Cruzain noTriton – qHTS Assay for Promiscuous and Specific Inhibitors of Cruzain (without detergent); AID 1476, 2009; Cruzipain (Trypanosoma cruzi), P25779; Potency, µM, for the others: max response, negative = inhibition, usual class: inhibitors; purified cruzain, Z-FR-AMC fluorescence, no detergent; hit rate 2.3% among 200,000;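 also: plate controls were enzyme without inhibitor for no effect and buffer without enzyme for full effect; nearly all actives have a fitted effect of over 40% in size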
Target sequence (P25779 123-467 limits assumed): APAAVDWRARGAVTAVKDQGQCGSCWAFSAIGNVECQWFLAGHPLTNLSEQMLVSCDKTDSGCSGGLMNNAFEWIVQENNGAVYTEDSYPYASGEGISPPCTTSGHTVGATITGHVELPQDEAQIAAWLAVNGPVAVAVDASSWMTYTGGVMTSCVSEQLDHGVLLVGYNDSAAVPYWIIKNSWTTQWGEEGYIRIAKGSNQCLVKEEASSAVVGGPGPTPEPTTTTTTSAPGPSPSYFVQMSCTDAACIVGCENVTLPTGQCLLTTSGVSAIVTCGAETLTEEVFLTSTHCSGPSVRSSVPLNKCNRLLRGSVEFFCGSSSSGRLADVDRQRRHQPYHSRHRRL
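Detergent-free condition (0.00005% Triton X-100) in acetate buffer pH 5.5 with DTT. 1.5 nM enzyme and compound were pre-mixed 15 min, then 2 uM Z-FR-AMC substrate added; reaction progress from fluorescence change between first and third reads (60 s).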
Cruzain Triton – qHTS Assay for Promiscuous and Specific Inhibitors of Cruzain (with detergent); purified cruzain, Z-FR-AMC fluorescence, 0.01% Triton; Cruzipain (Trypanosoma cruzi), P25779; Potency, µM, without a hit: max response, negative = inhibition, most hits filed as inhibitors; hit rate 0.43% among 200,000;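 also: plate controls were neutral wells for no effect and buffer without enzyme for full effect; nearly all actives have a fitted effect of over 40% in size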
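Enzyme 1.5 nM, Z-FR-AMC 2 uM, NaOAc 100 mM pH 5.5, DTT 5 mM, Triton X-100 0.01%; 15 min RT compound preincubation; kinetic ex360/em450, 60 s delta.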
Starred values were filed as active, the others as inactive; ? = inconclusive; ! = repeats disagree. The list is not random: actives were taken first. Their share in the collection is about 2.4%. Calls follow the shape of the dose curve; as a rule, active = well fitted curve in the direction sought with a large enough effect; inconclusive = small, poorly fitted or top-dose-only effect, or another doubt; inactive = no such curve, though single readings can be large; an effect the other way counts as inactive or inconclusive. Potency is read from the fitted curve at half-maximal effect.

SMILES | Cruzain noTriton | Cruzain Triton
CC(=O)c1ccc(NC(=O)c2nc3ccccc3n(C)c2=O)cc1 | -4.4% | 2.3%
O=C1N/C(=N\N=C\c2cccs2)SC1Cc1cccc(Cl)c1 (configuration not stated) | ? | -3.4%
CC(C)c1ccc2oc(-c3ccc(NC(=O)c4ncn[nH]4)cc3)nc2c1 | 12.6µM* | -7.6%
Cc1ccc(C(=O)NCC(=O)OCC(=O)Nc2cc(C)c(C)cc2[N+](=O)[O-])cc1 | 10µM* | 8.91µM*
COc1ccc(Nc2cc(C(=O)NCc3cccs3)c3ccccc3n2)cc1 | ? | 0.9%
O=C(NCC(c1ccc2c(c1)OCO2)N1CCOCC1)c1cccc(Cl)c1 (configuration not stated) | 2.2% | -4.1%
COc1cc(-c2nnc(-c3cccs3)o2)cc(OC)c1OC | -0.5% | -1.0%
Cc1cccc(OCc2ccc(-c3nc(C#N)c(N4CCC(C(N)=O)CC4)o3)o2)c1 | ? | -5.0%
COc1ccc(CCNC(=O)c2nc(SCc3ccc(F)cc3)ncc2Cl)cc1OC | ? | -2.0%
COc1ccc(-c2c(C#N)c(SCC(=O)Nc3ccccc3C)nc(C)c2C(=O)Nc2ccc(Cl)cc2)cc1 | -20.9% | 5.7%
Cc1ccc(C(=O)NCCc2nc3ccccc3[nH]2)cc1[N+](=O)[O-] | 15.6% | 4.47µM*
COc1ccc(-n2c(=O)c3c4c(sc3n(Cc3cc(=O)n5c(C)cccc5n3)c2=O)CCC4)c(OC)c1 | ? | -10.1%
CCCCCCCCNc1nc(Cl)nc(NCc2ccco2)n1 | 15.8µM* | -2.0%
CCOC(=O)c1c(C)[nH]c(C2=NNC(=Nc3cccc(Cl)c3)SC2)c1C | 15.8µM* | 0.6%
CCOC(=O)Nc1ccc2c(CN3CCN(S(=O)(=O)c4ccccc4)CC3)cc(=O)oc2c1 | 12.6µM* | -0.6%
CCOc1ccccc1CNCc1cccn1-c1nnc(N2CCN(c3ccccc3)CC2)s1 | 0.8% | -3.2%
CCC(C)(C)NC(=O)Cn1c(=O)ccc2cc(S(=O)(=O)N3CCC(C)CC3)ccc21 | -0.4% | -2.5%
CCN(CC)c1ccc2cc(-c3nc(-c4ccc(Cl)cc4Cl)cs3)c(=O)oc2c1 | 8.0% | 1.7%
Cc1ccc(CNc2nc3ccc(Cl)cc3n3nnnc23)cc1 | 3.9% | -0.5%
C/C(=N\N=C1/NC(=O)C(C)S1)c1ccc([N+](=O)[O-])cc1 (configuration not stated) | 15.8µM* | 25.1µM*
Cc1cc(NCCCO)n2c(nc3ccccc32)c1C#N | 31.6µM* | -15.3%
CC1=C(C(=O)Nc2ccccc2)C(c2ccc(C(=O)O)cc2)n2nc(SCC(=O)c3ccc(C)cc3)nc2N1 (configuration not stated) | 4.9% | 2.1%
Cc1cc(NC(=O)COC(=O)C(Cc2ccccc2)NC(=O)c2ccco2)no1 (configuration not stated) | 25.1µM* | 28.2µM*
COc1ccc(C2Nc3ccccc3-n3c(-c4ccccc4)c4c(=O)n(C)c(=O)n(C)c4c32)cc1 (configuration not stated) | -11.3% | 3.2%
CCc1ccccc1NC(=O)C1CCCN(C(=O)c2cnn(-c3ccccc3)c2-n2cccc2)C1 (configuration not stated) | ? | -4.2%
SMILES | Cruzain noTriton | Cruzain Triton
CC(CNc1nc2ccccc2c2nc(-c3ccccc3)nn12)c1ccccc1 (configuration not stated) | 0.3% | 5.1%
O=C(CSc1nc2ccccc2o1)Nc1nc(-c2ccccc2)cs1 | ? | -3.7%
O=C(Cn1c(=O)n(-c2ccccc2)c(=O)c2ccc(C(=O)NCc3ccc4c(c3)OCO4)cc21)Nc1ccc(F)c(Cl)c1 | -12.6% | -2.2%
Cc1ccc(Cl)cc1NC(=O)CCCN1C(=O)CCn2nc(-c3cn(C)c4ccccc34)cc21 | ? | -0.2%
CCCC(=O)NCc1ccc2c(c1)cc(C)n2C | 4.3% | 6.7%
COc1ccc(NC(=O)c2cc3c(=O)n(Cc4cccnc4)ccc3nc2C)c(OC)c1 | 2.2% | -2.3%
CN1/C(=C\C=Nc2ccccc2)C(C)(C)c2ccccc21 | -1.3% | -4.0%
CCc1cccc(C)c1NC(=O)CCCn1nc(C)c2sc3ccccc3c2c1=O | 2.3% | -1.8%
Cc1ccc(NC(=O)Nc2nc(-c3ccc(C)s3)cs2)cc1 | 25.1µM* | 3.7%
CCc1cc2cc3c(cc2nc1SCC(=O)Nc1cc(C)on1)OCO3 | 25.1µM* | -2.4%
COc1ccc(NC(=O)Cn2c(=O)n(Cc3ccco3)c(=O)c3sc4ccccc4c32)c(OC)c1 | 3.1% | -2.9%
Cc1ccc2nc(-c3ccc(NC(=O)CN4C(=O)c5ccccc5C4=O)cc3)sc2c1 | -9.5% | -0.3%
CC(=O)N1c2ccccc2CC1C(=O)NCc1cccc(Cl)c1 (configuration not stated) | 5.8% | -1.8%
CC1CCCCN1Cc1c(O)ccc2c(=O)c(-c3ccc(Cl)cc3)c(C(F)(F)F)oc12 (configuration not stated) | -7.4% | ?
O=S(=O)(c1ccc(Cl)cc1)n1ccc(-c2cccc(OCc3c(F)cccc3Cl)c2)n1 | 20µM* | 3.6%
Cc1ccc(CCNC(=O)CCc2cn(Cc3ccccc3C)c3ccccc23)cc1 | 3.1% | -1.5%
O=C(Nc1cc(NC(=O)c2ccccc2Cl)ccc1Cl)c1ccccc1 | 5.0% | -5.0%
CCOc1ccc2cc(C#N)c(SCC(=O)NC(C)CC)nc2c1 (configuration not stated) | 12.6µM* | 3.3%
CCOC(=O)C(Cc1ccccc1)C(=O)Nc1ccc(NC(=O)C(Cc2ccccc2)C(=O)OCC)cc1 (configuration not stated) | 7.94µM* | -2.0%
Cc1ccc(S(=O)(=O)c2c(Nc3cc(C)ccc3C)sc(C(=O)c3ccc4c(c3)OCO4)c2N)cc1 | -27.0% | 9.2%
O=C(Cn1c(=O)n(-c2ccc(Cl)cc2)c(=O)c2sc3ccccc3c21)NC1CCCCC1 | -5.1% | -1.5%
C=CCn1c(COc2ccc(F)cc2)nnc1SCC(=O)N1CC(=O)Nc2ccccc21 | -4.1% | -1.0%
COc1ccc(S(=O)(=O)n2nc(C)c(S(=O)(=O)N3CCC(C)CC3)c2C)cc1C | -6.9% | 0.8%
COc1cccc(/C=N/NC(N)=S)c1OS(=O)(=O)c1ccccc1 | 5.01µM* | 14.1µM*
O=C(CC(C(=O)O)c1ccccc1)Nc1cccc2ccccc12 (configuration not stated) | -2.7% | 1.1%
SMILES | Cruzain noTriton | Cruzain Triton
Cc1c(Br)c([N+](=O)[O-])nn1CC(=O)Nc1sc2c(c1C(=O)OC(C)C)CCCC2 | 12.6µM* | 1.6%
CCOC(=O)N1CCc2c(sc3c2c(=O)n(Cc2ccccc2)c(=O)n3CC(=O)Nc2cccc(CC)c2)C1 | -17.4% | -0.8%
O=C(C1=C[C@@H]2[C@H]3C(=O)N(c4cccc(Cl)c4)C(=O)[C@H]3[C@@H](C(=O)c3ccc(Cl)cc3)N2C=C1)c1ccccc1 | 15.8µM* | 0.3%
COc1ccc(COc2cc(-c3cccc(OC)c3)nc3ccc(NC(=O)c4ccc(OC)cc4)cc23)cc1 | 7.94µM* | 2.2%
COc1ccc(NC(=O)/C(C#N)=C\c2cc(C)n(-c3ccc(Oc4ccc([N+](=O)[O-])cn4)cc3)c2C)cc1 | 7.94µM* | 1.5%
c1ccc2c(CSc3nnc(-c4ccncc4)o3)cccc2c1 | 20.3% | -9.3%
CC(=O)c1cccc(NC(=O)CN2C(=O)CC(c3ccc(C)cc3C)=Nc3ccccc32)c1 | 14.1% | -4.5%
O=C(Nc1ccccc1)c1ccc(NCC2CCCO2)c([N+](=O)[O-])c1 (configuration not stated) | -6.2% | -8.9%

Screening results (PubChem)
